# Measurements as given in PubChem BioAssay.
# For some of these results: Entries with a potency or affinity are not part of this list. Active and inactive are the calls of the source.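 How the source made its calls, unless noted: active means primary screen activator hit with a dose response curve and TRPC4 channel activation at any tested dose; inactive means no activation, no dose response, or not a primary hit.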
# Key:
# [1] = system: TRPC4 beta (transient receptor potential cation channel C4), mouse; test: TRPC4 cation channel opening, retest – cell-based, Fluo4 calcium, HEK293 TRPC4beta/mu-opioid, duplicates, 10 µM, confirmation (AID 2426;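 active means fluorescence ratio normalized to control raised more than 50% in primary screen plus both repeat runs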); conditions: Fluo4 calcium fluorescence, at 10 µM; stronger effect = higher value
# [2] = system: transient receptor potential cation channel C4 beta (TRPC4), mouse; test: TRPC4 cation channel opening, second retest – cell-based, second round, Fluo4, HEK293 TRPC4beta/mu-opioid, 1 µM, confirmation (AID 2461;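 active means primary screen active and over 50% activation in each of two duplicate runs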); conditions: Fluo4 calcium fluorescence, at 1 µM; stronger effect = higher value
# [3] = system: TRPC4 (transient receptor potential cation channel C4 beta), mouse; test: potentiation of DAMGO EC20 TRPC4 response – cell-based, second round, Fluo-4, HEK293 TRPC4beta/mu-opioid, 1 µM, confirmation (AID 2554;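 active means primary screen hit whose fluorescence ratio, in both repeats, exceeds the weak agonist control mean by 3 SD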); conditions: DAMGO EC20, Fluo-4 calcium flux, at 1 µM; stronger effect = higher value
# [4] = system: TRPC4 beta (transient receptor potential cation channel C4), mouse; test: potentiation of DAMGO EC20 TRPC4 response – cell-based, Fluo-4, HEK293 TRPC4beta/mu-opioid, confirmation (AID 2555;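 active means primary screen hit whose calcium fluorescence ratio, in both repeats, exceeds the weak agonist control mean by 3 SD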); conditions: DAMGO EC20, Fluo-4 calcium flux, at 10 µM; stronger effect = higher value
# [5] = target: Short transient receptor potential channel 4 (Mus musculus) (UniProt Q9QUQ5); test: blockers of DAMGO-evoked TRPC4 calcium flux – cell-based, Fluo4, HEK293 TRPC4beta/mu-opioid, confirmation (AID 2636;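 active means calcium signal cut by more than 3 SD below the full-agonist control yet still positive, in both repeats and the earlier primary screen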); conditions: at 10 µM; stronger effect = higher value
# [6] = target: Short transient receptor potential channel 4 (Mus musculus) (UniProt Q9QUQ5); test: blockers of DAMGO-evoked TRPC4 calcium flux – cell-based, second round, Fluo4, HEK293 TRPC4beta/mu-opioid, 1 µM, confirmation (AID 2637;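 active means calcium signal ratio cut to more than 3 SD under the fully stimulated control mean yet still positive, in both repeats and the primary screen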;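 on inhibition: percent of integrated ratio relative to wells lacking test compound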); conditions: at 1 µM; stronger effect = higher value
# [7] = target: Short transient receptor potential channel 4 (Mus musculus) (UniProt Q9QUQ5); test: calcium entry via TRPC4 opening agents – cell-based, HEK293 TRPC4/mu-opioid, Fluo-4 calcium, dose response (AID 434937)
# [8] = target: Short transient receptor potential channel 4 (Mus musculus) (UniProt Q9QUQ5); test: potentiation of DAMGO-evoked TRPC4 calcium signal – cell-based, HEK293 TRPC4/mu-opioid, Fluo-4 calcium, EC20 DAMGO, dose response (AID 434941;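 active means earlier screen potentiator hit that boosts the TRPC4 ion channel at some dose, with a dose response; inactive means no potentiation, no dose response, or not a prior hit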;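 further: calcium entry triggered by an EC20 dose of DAMGO at the co-expressed mu-opioid receptor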)
# [9] = target: Short transient receptor potential channel 6 (Mus musculus) (UniProt Q61143); test: TRPC6 blockade by TRPC4 inhibitor hits – cell-based, HEK293, membrane potential dye, duplicate, selectivity assay for TRPC4 inhibitor project, confirmation (AID 434948;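 active means active in primary screen and both duplicates, each dropping signal beyond three positive-control SD with fluorescence still positive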); conditions: HEK293 TRPC6, membrane potential dye fluorescence, at 10 µM, stimulated with maximal-effect acetylcholine; stronger effect = higher value
# [10] = target: Short transient receptor potential channel 6 (Mus musculus) (UniProt Q61143); test: TRPC6 opening by TRPC4 activator hits – cell-based, HEK293, membrane potential dye, duplicate, selectivity assay for TRPC4 activator project, confirmation (AID 434950;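 active means membrane potential signal rise above negative control mean plus 3 SD in both duplicates, also active in the earlier TRPC4 screen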); conditions: HEK293 TRPC6, membrane potential fluorescence, at 10 µM; activation: stronger effect = higher value; outcome: activation
# [11] = target: Short transient receptor potential channel 6 (Mus musculus) (UniProt Q61143); test: positive modulators of mouse TRPC6 channel – HEK293 cells, membrane potential dye, duplicate, selectivity assay for TRPC4 potentiator project, confirmation (AID 434952;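 active means compound raising the membrane signal above positive-control mean plus 3 SD in both repeats, and a primary screen hit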); conditions: HEK293 TRPC6, membrane potential dye fluorescence, at 10 µM, maximal acetylcholine added after compound; stronger effect = higher value
# [12] = target: Short transient receptor potential channel 4 (Mus musculus) (UniProt Q9QUQ5); test: calcium flux activators in TRPC4/5HT1a cells, counter-screen for TRPC4 activator project, cell-based, second counter screen, HEK293 TRPC4/5HT1a, Fluo-4 (AID 434977;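 active means calcium signal rise above buffer-control mean plus 5 SD in both duplicates, and also a hit in the primary screen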); conditions: Fluo-4 calcium flux, at 10 µM; stronger effect = higher value
# [13] = serotonin-gated TRPC4 signal block – cell-based, second counter screen, HEK293 TRPC4/5HT1a, Fluo-4, counter-screen for TRPC4 inhibitor project, confirmation (AID 434978;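 active means primary screen active whose calcium signal fell more than 3 SD beyond the full-serotonin control mean in both duplicate plates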;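 on outcome: serotonin given first at submaximal then at maximal dose after compound preincubation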); conditions: Fluo-4 calcium flux, at 10 µM, serotonin added to trigger calcium flux; stronger effect = higher value
# [14] = system: TRPC4 (mouse), co-expressed with 5HT1a in HEK293; test: enhancement of serotonin-evoked TRPC4 response – cell-based, second counter screen, HEK293 TRPC4/5HT1a, Fluo-4, counter-screen for TRPC4 potentiator project, confirmation (AID 434979;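 active means signal rise over 3 SD above mean of control wells given weak agonist, in both repeats and first screen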); conditions: Fluo-4 calcium flux, at 10 µM, serotonin added at its EC20 dose; stronger effect = higher value
# [15] = nonspecific calcium rise without TRPC4 – cell-based, HEK293 mu-opioid receptor line, counter-screen for TRPC4 activator project, confirmation (AID 449723;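 active means hit in primary screen, with calcium signal over 5 SD above buffer well mean in both duplicates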;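 further: counter screen cells carry the mu-opioid receptor alone and lack TRPC4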); conditions: HEK293 mu-opioid cells, Fluo-4 calcium fluorescence, at 10 µM; stronger effect = higher value
# [16] = nonspecific potentiation of DAMGO calcium response – cell-based, HEK293 mu-opioid receptor line, counter-screen for TRPC4 allosteric potentiator project, confirmation (AID 449724;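 active means calcium signal rise more than 3 SD above the low-dose agonist control mean, in both duplicate plates and the primary screen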); conditions: HEK293 mu-opioid receptor cells, Fluo-4 calcium flux, at 10 µM, compound added before EC20 DAMGO stimulus; stronger effect = higher value
# Chain of Short transient receptor potential channel 6 (Mus musculus) (Q61143 whole entry, looked up): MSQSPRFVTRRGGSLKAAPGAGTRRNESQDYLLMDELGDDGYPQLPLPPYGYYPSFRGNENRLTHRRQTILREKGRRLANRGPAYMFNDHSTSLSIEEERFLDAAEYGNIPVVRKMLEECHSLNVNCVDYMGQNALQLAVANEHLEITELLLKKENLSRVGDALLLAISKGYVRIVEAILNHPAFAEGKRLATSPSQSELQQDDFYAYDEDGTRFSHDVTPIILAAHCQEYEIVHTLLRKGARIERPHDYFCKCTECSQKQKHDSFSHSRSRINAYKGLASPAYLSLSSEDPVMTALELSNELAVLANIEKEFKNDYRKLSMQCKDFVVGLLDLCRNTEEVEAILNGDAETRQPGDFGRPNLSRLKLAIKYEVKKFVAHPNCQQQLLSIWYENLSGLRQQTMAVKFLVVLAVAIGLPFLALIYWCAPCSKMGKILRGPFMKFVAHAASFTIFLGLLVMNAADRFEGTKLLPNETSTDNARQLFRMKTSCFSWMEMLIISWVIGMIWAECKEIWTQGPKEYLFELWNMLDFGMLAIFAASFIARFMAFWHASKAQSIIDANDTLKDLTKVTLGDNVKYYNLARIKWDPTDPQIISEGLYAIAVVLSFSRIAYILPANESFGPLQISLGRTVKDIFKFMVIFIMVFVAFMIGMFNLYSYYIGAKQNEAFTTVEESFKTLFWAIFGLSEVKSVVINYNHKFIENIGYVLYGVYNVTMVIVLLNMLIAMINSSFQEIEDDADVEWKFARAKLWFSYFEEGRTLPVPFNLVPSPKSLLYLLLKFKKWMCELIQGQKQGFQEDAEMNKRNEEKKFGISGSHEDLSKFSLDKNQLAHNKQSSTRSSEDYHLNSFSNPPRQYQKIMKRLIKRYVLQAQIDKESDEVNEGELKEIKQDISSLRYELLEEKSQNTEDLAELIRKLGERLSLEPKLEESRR
# Chain of Short transient receptor potential channel 4 (Mus musculus) (Q9QUQ5 whole entry, looked up): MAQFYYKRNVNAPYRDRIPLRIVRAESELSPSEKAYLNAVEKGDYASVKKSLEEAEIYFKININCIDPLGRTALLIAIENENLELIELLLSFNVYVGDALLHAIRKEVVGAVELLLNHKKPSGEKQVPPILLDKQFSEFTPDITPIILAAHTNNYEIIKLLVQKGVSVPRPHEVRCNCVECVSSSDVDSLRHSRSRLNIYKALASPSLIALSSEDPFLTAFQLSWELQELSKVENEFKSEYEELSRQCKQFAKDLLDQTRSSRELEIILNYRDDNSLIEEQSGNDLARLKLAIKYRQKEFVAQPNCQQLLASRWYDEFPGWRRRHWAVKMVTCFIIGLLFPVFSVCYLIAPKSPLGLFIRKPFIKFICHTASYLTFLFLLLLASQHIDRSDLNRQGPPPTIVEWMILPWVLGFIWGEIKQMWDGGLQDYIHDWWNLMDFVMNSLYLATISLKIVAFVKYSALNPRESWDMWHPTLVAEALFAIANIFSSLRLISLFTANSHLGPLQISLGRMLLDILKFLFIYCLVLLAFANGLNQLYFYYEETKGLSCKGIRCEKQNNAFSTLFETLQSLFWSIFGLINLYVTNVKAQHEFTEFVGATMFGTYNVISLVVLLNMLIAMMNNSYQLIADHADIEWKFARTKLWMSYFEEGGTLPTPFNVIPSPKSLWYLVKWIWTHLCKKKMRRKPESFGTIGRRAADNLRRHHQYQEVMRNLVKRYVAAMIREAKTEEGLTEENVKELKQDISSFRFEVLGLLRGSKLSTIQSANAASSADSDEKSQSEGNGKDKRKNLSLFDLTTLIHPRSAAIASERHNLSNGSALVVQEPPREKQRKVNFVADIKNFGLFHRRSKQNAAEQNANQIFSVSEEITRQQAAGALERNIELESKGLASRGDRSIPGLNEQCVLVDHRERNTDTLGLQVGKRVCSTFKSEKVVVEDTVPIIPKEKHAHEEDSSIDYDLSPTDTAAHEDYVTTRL
Compound,outcome [1],outcome [2],outcome [3],outcome [4],inhibition [5],outcome [6],outcome [7],outcome [8],inhibition [9],outcome [10],outcome [11],outcome [12],inhibition [13],outcome [14],outcome [15],outcome [16],outcome [9],outcome [13],inhibition [6]
COc1ccccc1CNCC(c1ccccc1)c1ccccc1,inactive,inactive,inactive,inactive,60% (active),inactive,inactive,inactive,55% (active),inactive,inactive,inactive,44.3% (active),inactive,inactive,inactive,–,–,–
O=C(c1cccc(C(F)(F)F)c1)C1CCCN(Cc2cccn2-c2ccccn2)C1 (configuration not stated),inactive,inactive,inactive,inactive,72% (active),inactive,inactive,inactive,43% (active),inactive,inactive,inactive,29.2% (active),inactive,inactive,inactive,–,–,–
COc1ccc(-n2c3c(cc(C(=O)NCc4ccco4)c2=O)C(=O)CC(C)(C)C3)cc1,inactive,inactive,inactive,inactive,53% (active),inactive,inactive,inactive,–,inactive,inactive,inactive,–,inactive,inactive,inactive,inactive,inactive,–
CCN(CC)Cc1cc(CCNC(=O)c2ccc(Cl)cc2)ccc1O,inactive,inactive,inactive,inactive,97% (active),–,inactive,inactive,–,inactive,inactive,inactive,31.2% (active),inactive,inactive,inactive,inactive,–,75% (active)
CN(C)CCN1C(=O)C2C(C(=O)Nc3cc(Cl)cc(Cl)c3)C3C=CC2(O3)C1C(=O)NC1CCCCC1 (configuration not stated),inactive,inactive,inactive,inactive,71% (active),inactive,inactive,inactive,–,inactive,inactive,inactive,–,inactive,inactive,inactive,inactive,inactive,–
Cc1cccc(-c2nnc(SCc3nc4ccccc4[nH]3)n2Cc2ccco2)c1,inactive,inactive,inactive,inactive,90% (active),inactive,inactive,inactive,–,inactive,inactive,inactive,26.7% (active),inactive,inactive,inactive,inactive,–,–
Cc1ccc(NC(=O)CNc2ccccc2CN(C)C2CCCCC2)cc1,inactive,inactive,inactive,inactive,76% (active),inactive,inactive,inactive,–,inactive,inactive,inactive,33.5% (active),inactive,inactive,inactive,inactive,–,–
